Experimental findings from PubChem BioAssay AID1920062 (Sanford-Burnham Center for Chemical Genomics, 2024) are described below.

SMILES strings stand for the structures. About 400 (0.11%) of roughly 370,000 compounds were called active. For the sample, actives were picked, then their nearest neighbours and some compounds at random. Values without a mark were called inactive.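 Rule for the calls: active = activation at 10 µM reaching about 35% in either raw or pattern-adjusted values (limit read from the data); inactive = the rest.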

Chain of Atrial natriuretic peptide receptor 2 (Homo sapiens) (P20594 whole entry, looked up): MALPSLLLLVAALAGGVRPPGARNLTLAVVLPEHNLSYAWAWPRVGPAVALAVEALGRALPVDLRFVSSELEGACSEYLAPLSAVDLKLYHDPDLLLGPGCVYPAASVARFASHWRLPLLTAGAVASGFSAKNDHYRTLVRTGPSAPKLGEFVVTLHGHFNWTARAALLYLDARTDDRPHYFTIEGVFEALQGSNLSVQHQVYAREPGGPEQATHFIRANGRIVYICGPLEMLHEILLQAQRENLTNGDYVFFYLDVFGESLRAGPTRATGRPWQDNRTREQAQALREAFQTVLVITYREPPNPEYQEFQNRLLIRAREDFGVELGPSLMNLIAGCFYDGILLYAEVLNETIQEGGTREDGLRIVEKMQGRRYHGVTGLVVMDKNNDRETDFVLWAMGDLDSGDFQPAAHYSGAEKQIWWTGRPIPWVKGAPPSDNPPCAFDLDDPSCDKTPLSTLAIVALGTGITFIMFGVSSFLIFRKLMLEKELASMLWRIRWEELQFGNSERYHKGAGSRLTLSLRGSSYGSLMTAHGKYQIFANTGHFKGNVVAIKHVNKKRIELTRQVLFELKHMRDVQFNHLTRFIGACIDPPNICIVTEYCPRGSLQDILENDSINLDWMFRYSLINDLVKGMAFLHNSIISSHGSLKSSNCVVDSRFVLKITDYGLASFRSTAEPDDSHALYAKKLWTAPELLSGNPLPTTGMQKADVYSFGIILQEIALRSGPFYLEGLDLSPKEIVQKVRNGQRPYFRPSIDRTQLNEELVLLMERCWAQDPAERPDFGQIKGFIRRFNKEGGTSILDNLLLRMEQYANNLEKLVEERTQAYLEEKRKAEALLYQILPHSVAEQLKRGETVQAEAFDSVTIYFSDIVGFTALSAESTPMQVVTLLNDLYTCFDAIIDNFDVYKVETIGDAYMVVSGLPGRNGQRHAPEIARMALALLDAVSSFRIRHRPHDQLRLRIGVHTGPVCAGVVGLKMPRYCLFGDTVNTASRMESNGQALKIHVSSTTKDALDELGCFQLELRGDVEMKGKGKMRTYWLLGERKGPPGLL

The assay concerns the target Atrial natriuretic peptide receptor 2 (Homo sapiens) (UniProt P20594). As to the kind of experiment: human GC-B receptor activators, primary screen, HEK293 GC-B cells, cGMP TR-FRET, EC30 CNP (AID 1920062). The settings on record: at 10 µM, active compounds read high, 0% at EC30 CNP, 100% saturating CNP. (In TR-FRET formats the signal depends on donor and acceptor labels being close together.)
`Cc1cc(Cl)ccc1OCc1nc(-c2ccncc2)no1`: the activation is -5.32%.
The same measure for `C=CCn1c(=O)c(C(=O)NCc2ccc3c(c2)OCO3)c(O)c2ccccc21`: 5.25%.
The same measure for `CCOc1c(Br)cc(/C=C2\C(=O)N(CCC#N)N=C2C)cc1OC`: 51.6% (active); for `Cc1ccsc1C(=O)NCCc1ccco1`: 1.1%.
For `O=C(NCc1ccncc1)C1CCCN(S(=O)(=O)c2ccc(Br)cc2)C1` (stereo not drawn), the activation was -0.66%.
The same measure for `Cn1c(=O)c2c(nc(N/N=C/c3cccs3)n2Cc2ccc(Br)cc2)n(C)c1=O`: 23.1%.
Take `CC(=O)C1(C(=O)Nc2nccs2)CC(c2ccccc2C(F)(F)F)=NO1` (stereo not drawn): the activation was 1.69%.
The same measure for `CC1(C)O[C@@H]2[C@H](O1)[C@@H](COS(=O)(=O)O)O[C@H]2n1cnc2c(=O)[nH]cnc21`: 9.84%; for `Cc1ccc(CNC(=O)C(=O)c2cn(CC(=O)N3CCOCC3)c3ccccc23)cc1`: -3.39%; for `CCCc1c(C)nc2scc(-c3ccc(Cl)cc3)n2c1=O`: 3.02%.
The same measure for `Nc1ncnc(Nc2cccc(Cl)c2Cl)n1`: 1.89%; for `Cc1ccc(S(=O)(=O)N2CCOCC2)cc1NC(=O)CSc1nnc(N)s1`: -3.12%.
The figure for `COc1ccccc1CCCNC(=O)C1CCC(=O)N(CCN2CCOCC2)C1` (stereo not drawn) is 0.93%.
Regarding `CC1=NN(C(=O)Cc2ccc(C)cc2)C(O)(c2cccnc2)C1` (stereo not drawn), the activation is -0.71%.
The same measure for `C=CCN(CC=C)C(=O)COC(=O)c1n[nH]c2ccccc12`: -3.45%.
Take `O=C1Nc2ccccc2NC(c2ccc3c(c2)OCO3)=C1N(Cc1ccc(F)cc1)C(=O)c1ccco1`: the activation was -16.8%.
The same measure for `COc1ccc(CNC(=O)COC(=O)CCS(=O)(=O)c2ccc(C)cc2)cc1OC`: -7.76%; for `C=CCN(Cc1ccc2c(c1)OCO2)C(C#CC1CC1)C(C)(C)C` (stereo not drawn): -14.9%; for `CC1CCCCC12NC(=O)N(CC(=O)Nc1ccc(S(=O)(=O)Nc3ncccn3)cc1)C2=O` (stereo not drawn): 1.08%.
The figure for `CCNC(=O)C1(C)CCN(C(=O)c2ccccc2)C1` (stereo not drawn) is 1.62%; for `CCOc1ccc(-n2cnc3c(=O)[nH]c(N)nc32)cc1` it is 20.7%.
On to `Cc1cc(C)n(-c2nc(O)cc(=O)[nH]2)n1`, for which the activation was 6.13%.
The figure for `CCn1c(/C=C/Nc2ccccc2)[n+](CC)c2ccc(C(=O)OCC(F)(F)F)cc21` is -2.59%; for `COC(=O)c1cc(S(=O)(=O)N2CCN(C(=O)C3CCCO3)CC2)cn1C` (stereo not drawn) it is -2.49%.
With `CCN(C(=O)COC(=O)c1ccc(COc2ccc3c(C)cc(=O)oc3c2)cc1)C1CCS(=O)(=O)C1` (stereo not drawn), the activation is -1.49%.
The figure for `C[C@@H]1COc2cccc(N3CCCC3)c2S(=O)(=O)N1C` is 0.41%; for `O=C(OCC(=O)N1CCCCCC1)c1cnc(Cl)c(Cl)c1` it is 4.57%.
The same measure for `CC1CCCCN1S(=O)(=O)CCNC(=O)c1ccccc1` (stereo not drawn): -2.73%.
Consider `COc1ccc(OC)c(-n2nnnc2SCC(=O)Nc2cc(C)ccc2OC)c1`, for which the activation was -3.61%.
The figure for `CCCC(c1nnnn1C(C)(C)C)N1CCN(Cc2ccccc2)CC1` (stereo not drawn) is -1.17%; for `Cn1c(CC2Sc3ccccc3NC2=O)nnc1SCC(=O)c1ccc(Cl)cc1` (stereo not drawn) it is -0.22%; for `CCCc1nn(C)c2c(=O)[nH]c(-c3cc(S(N)(=O)=O)ccc3OCC)nc12` it is 55% (active).
For the molecule `COCCn1c(CN2CCC(Cc3ccccc3)CC2)nc2c1c(=O)n(C)c(=O)n2C`, the activation was -2.04%.
For `CC(=O)N1C(C)c2ccccc2C(C)(C)CC12CCCCC2` (stereo not drawn), the activation is 1.32%.
On to `COc1cccc(COC(=O)C2CCN(S(=O)(=O)c3cccs3)CC2)c1OC`, for which the activation is 1.88%.
The figure for `O=C(NCCc1ccco1)c1nn(Cc2ccccc2)c(=O)c2ccccc12` is 49.5% (active).
The same measure for `N#CC1(NC(=O)COc2ccc3oc4ccccc4c3c2)CCCCC1`: -3.84%; for `COc1ccccc1NC(=O)CSc1nnc(Cn2nnc(-c3ccccc3)n2)n1-c1ccccc1`: -7.79%.
The same measure for `Cn1c(=O)c2c(SCC(=O)NCC3CCCO3)nc(CC(C)(C)C)nc2n(C)c1=O` (stereo not drawn): 4.44%.
As for `COc1ccccc1C(=O)C(O)c1ccccc1OC` (stereo not drawn), the activation was 4.06%.
The same measure for `CC(=O)Nc1cc(-c2ccccc2F)cn2c(-c3cccc(C(F)(F)F)c3)cnc12`: 3.33%; for `Nc1nc(SC23CC4CC(CC(C4)C2)C3)ns1`: -0.97%; for `CN(CC(=O)Nc1ccccc1Cl)C(=O)COc1cccc2c1OC(C)(C)C2`: -1.31%.
The figure for `CN(C)C(=O)c1cccc(-c2cnc3sc(NCc4ccc5c(c4)OCO5)nn23)c1` is 43% (active); for `COC(=O)c1ccc2nc(-c3ccc(C)cc3)c(Cc3ccc(OC)cc3C)n2c1` it is 17.2%.
The same measure for `N#Cc1ccc(C(=O)Nc2nc(-c3cccs3)c(C(=O)C(F)(F)F)s2)cc1`: -0.02%; for `CN(C)c1nc2n(c(=O)n1)CCO2`: 4.05%; for `Cc1ccc(SCC(=O)NNC(=O)c2ccc(S(C)(=O)=O)cc2)cc1`: 4.75%.
Take `Cc1ccc(/C=C(\C#N)C(=O)Nc2cccc3ncccc23)o1`: the activation was -4.94%.
The same measure for `COc1ccc(S(=O)(=O)N2CCOCC2)cc1NC(=O)CSc1cc(C)ccc1C`: -3.41%; for `CC(NCc1nc2ccccc2n1C)C12CC3CC(CC(C3)C1)C2` (stereo not drawn): -3.22%.
The same measure for `CC(=O)Nc1ccc(Nc2ncnc3c2nnn3Cc2ccccc2Cl)cc1`: -5.33%.
The figure for `CC1=NN(/C(=N\c2nnc(C)s2)Nc2ccccc2)[C@H](c2ccc(C)cc2)S1` is -13.9%.
In the case of `O=C(Oc1ccc(C(=S)N2CCOCC2)cc1)c1ccc(F)cc1`, the activation was -0.5%.
The same measure for `CCOc1ccccc1N1CCN(C(=S)Nc2ccc(S(N)(=O)=O)cc2)CC1`: 0.9%.
The same measure for `CC(=O)Nc1cccc(-c2cc(NC(C)=O)c3ncc(-c4ccccc4)n3c2)c1`: 5.87%.
The same measure for `CN1CCN(S(=O)(=O)c2ccc(NC(=O)C3CCCO3)cc2)CC1` (stereo not drawn): 1.58%; for `Cc1ccc(NC(=O)CSCC(=O)N2CCOCC2)cc1`: 2.72%.
Take `CC(=O)Nc1ccc(NC(=O)CSc2nnnn2-c2ccccc2F)cc1`: the activation was -2.78%.
Take `CCCN=C1NC(=O)C(CC(=O)NCCc2ccc(OC)c(OC)c2)S1` (stereo not drawn): the activation was -2.43%.
The figure for `CCC/C(C)=N\Nc1nc2c(c(=O)n(C)c(=O)n2C)n1C` is -1.79%; for `C/C(Cl)=C\Cn1c(Nc2cccc(C)c2)nc2c1c(=O)n(C)c(=O)n2C` it is 45.4% (active); for `Cc1ccc(C(=O)COC(=O)CCCC(=O)NC2CCCCC2)cc1[N+](=O)[O-]` it is -3.79%.
As to `COc1cccc2cc(C(C)N(CCCN3CCOCC3)C(=O)Nc3ccc(Cl)cc3)oc12` (stereo not drawn), the activation is 2.29%.
The figure for `CC(=O)Nc1ccc(S(=O)(=O)NC2(C(F)(F)F)C(=O)Nc3c2c(=O)[nH]c(=O)n3Cc2ccccc2)cc1` (stereo not drawn) is -0.18%.
The same measure for `CCCCNC(=O)c1nc(C2CCN(S(=O)(=O)c3ccc(F)c(F)c3)CC2)oc1-c1cccc(C(F)(F)F)c1`: 1.59%; for `O=S1(=O)c2c(cccc2N2CCCCC2)O[C@H](COCc2ccccc2)CN1C1CC1`: 2.03%; for `CCCCn1c(N)c(N(CC(C)C)C(=O)c2cccc(S(=O)(=O)N3CCN(C(C)=O)CC3)c2)c(=O)[nH]c1=O`: 4.82%.
The figure for `Cc1cnc(C)c(N2CCN(C(=O)C3CCC(=O)N(CCc4cccc(F)c4)C3)CC2)n1` (stereo not drawn) is 1.57%; for `COc1cc(CCC(=O)N2CCN(c3ccccc3Cl)CC2)cc(OC)c1OC` it is -3.86%; for `N#Cc1ccc(OCCN2C(=O)NC3(CCSC3)C2=O)cc1` (stereo not drawn) it is 1.75%.
With `O=C(Cn1nnc(-c2ccc3c(c2)OCO3)n1)NCc1ccco1`, the activation was -0.02%.
The figure for `CC(Oc1ccc(F)cc1F)C(=O)/C=C/N(C)C` (stereo not drawn) is 1.84%.
With `CCN(CC(=O)NCCCN1CCOCC1)S(=O)(=O)c1cc(Cl)ccc1Cl`, the activation was -0.24%.
The same measure for `CCCCn1c(N)c(N2CCOCC2)c(=O)n(CC(=O)NCCc2ccccc2)c1=O`: 0.41%; for `CC(C)COC(=O)c1ccc(NC(=O)C2C3C=CC(C3)C2C(=O)O)cc1` (stereo not drawn): 6.16%.
The same measure for `CC(=O)NC(Cc1ccc(F)cc1)C(=O)O` (stereo not drawn): 7.58%.
For `COc1ccc(C2c3ccc(O)cc3Oc3ncn(CCCO)c(=N)c32)cc1OC` (stereo not drawn), the activation was 2.6%.
The same measure for `COC(=O)[C@@H]1C[C@@]2(O)[C@H](O)[C@H](O)[C@H](O)C[C@H]2N1Cc1ccc(C)s1`: 6.96%.
For `CN(C(=O)CC(NC(=O)c1ccccc1)(c1ccccc1)c1ccccc1)c1ccccc1`, the activation was -19.3%.
The same measure for `Cc1cccc(NC(=S)N2CCCC(c3nc4ccccc4[nH]3)C2)c1` (stereo not drawn): 0.09%.
The figure for `COC(=O)[C@@H]1C[C@@]2(O)[C@@H](O)[C@@H](O)[C@@H](O)C[C@H]2N1Cc1ccc(C)s1` is -2.84%.
The figure for `O=C1CSC(c2cccc(F)c2)N1c1ccc(O)cc1` (stereo not drawn) is 2.71%; for `COc1cc(/C=C2/C(=O)ON=C2C)ccc1OCc1ccccc1F` it is 37.2% (active); for `Cc1ccc(C(=O)N2CCCC2)c(F)c1F` it is 0.58%.
In the case of `Nn1c(SCC(=O)Nc2ccc(S(N)(=O)=O)cc2)nnc1-c1n[nH]c2c1CCC2`, the activation was -3.98%.
The same measure for `CCOC(=O)Cc1c(C)nc2c(C#N)c(C)nn2c1C`: 6.49%.
The figure for `CCN(CC)C(=O)C(=O)c1cn(CC(=O)NCc2ccc3c(c2)OCO3)c2ccccc12` is -1.28%.
